Measurements: article PMC11006913
Substitutions are numbered along the chain they refer to.

Tests used:
Assay in all cases: PBM; 200 nM protein, PBS
Conditions in all cases: dsDNA, one strand shown
[1] = target: T1, SIX6 (Homo sapiens, UniProt O95475 114-200, L167I)
T1 sequence: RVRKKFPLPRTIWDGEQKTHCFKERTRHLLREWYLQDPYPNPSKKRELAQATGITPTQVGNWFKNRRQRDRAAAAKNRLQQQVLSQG

[2] = target: T2, SIX6 (Homo sapiens, UniProt O95475 114-200, L143V)
T2 sequence: T1 sequence with L30V, I54L

[3] = target: T3, SIX6 (Homo sapiens, UniProt O95475 114-200, H141N)
T3 sequence: T1 sequence with H28N, I54L

[4] = target: T4, SIX6 (Homo sapiens, UniProt O95475 114-200, T165P)
T4 sequence: T1 sequence with T52P, I54L

[5] = target: T5, SIX6 (Homo sapiens, UniProt O95475 114-200, L167M)
T5 sequence: T1 sequence with I54M

[6] = target: T6, SIX6 (Homo sapiens, UniProt O95475 114-200, L143M)
T6 sequence: T1 sequence with L30M, I54L

[7] = target: T7, SIX6 (Homo sapiens, UniProt O95475 114-200, L143I)
T7 sequence: T1 sequence with L30I, I54L

[8] = target: HOXB6 (Homo sapiens, UniProt P17509 132-218, K202E)
[9] = target: T8, SIX6 (Homo sapiens, UniProt O95475 114-200, T165G)
T8 sequence: T1 sequence with T52G, I54L

[10] = target: T9, SIX6 (Homo sapiens, UniProt O95475 114-200, T139Q)
T9 sequence: T1 sequence with T26Q, I54L

[11] = target: T10, SIX6 (Homo sapiens, UniProt O95475 114-200, T165A)
T10 sequence: T1 sequence with T52A, I54L

[12] = target: T11, SIX6 (Homo sapiens, UniProt O95475 114-200, L167V)
T11 sequence: T1 sequence with I54V

[13] = target: T12, SIX6 (Homo sapiens, UniProt O95475 114-200)
T12 sequence: T1 sequence with I54L

[14] = target: T13, SIX6 (Homo sapiens, UniProt O95475 114-200, T165I)
T13 sequence: T1 sequence with T52I, I54L

[15] = target: HOXB6 (Homo sapiens, UniProt P17509 132-218)
[16] = target: HOXA2 (Homo sapiens, UniProt O43364 129-215, R185T)
[17] = target: ALX1 (Homo sapiens, UniProt Q15699 118-204, L144V)
[18] = target: ALX3 (Homo sapiens, UniProt O95076 139-225, N203Q)
[19] = target: HOXA2 (Homo sapiens, UniProt O43364 129-215, R185K)
[20] = target: ALX1 (Homo sapiens, UniProt Q15699 118-204, L144R)
[21] = target: ALX3 (Homo sapiens, UniProt O95076 139-225)
[22] = target: ALX3 (Homo sapiens, UniProt O95076 139-225, L168Q)
[23] = target: ALX3 (Homo sapiens, UniProt O95076 139-225, L168V)
[24] = target: HOXA2 (Homo sapiens, UniProt O43364 129-215, Y150S)
[25] = target: ALX1 (Homo sapiens, UniProt Q15699 118-204)
[26] = target: ALX3 (Homo sapiens, UniProt O95076 139-225, N203S)
[27] = target: HOXA2 (Homo sapiens, UniProt O43364 129-215)
[28] = target: HOXB9 (Homo sapiens, UniProt P17482 171-250)
[29] = target: HOXB9 (Homo sapiens, UniProt P17482 171-250, R186Q)
Sequence of HOXB9 (Homo sapiens, UniProt P17482 171-250, R186Q) (P17482 171-250 R186Q): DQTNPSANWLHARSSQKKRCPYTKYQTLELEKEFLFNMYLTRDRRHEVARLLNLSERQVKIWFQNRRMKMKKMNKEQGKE

Sequence of HOXA2 (Homo sapiens, UniProt O43364 129-215, R185T) (O43364 129-215 R185T): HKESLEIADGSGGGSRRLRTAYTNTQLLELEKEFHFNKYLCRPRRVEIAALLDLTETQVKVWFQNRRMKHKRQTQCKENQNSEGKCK
Sequence of HOXA2 (Homo sapiens, UniProt O43364 129-215) (O43364 129-215): as the sequence (O43364 129-215 R185T) above, with T57R counted along it
Sequence of HOXA2 (Homo sapiens, UniProt O43364 129-215, R185K) (O43364 129-215 R185K): as the sequence (O43364 129-215 R185T) above, with T57K counted along it
Sequence of HOXA2 (Homo sapiens, UniProt O43364 129-215, Y150S) (O43364 129-215 Y150S): as the sequence (O43364 129-215 R185T) above, with Y22S, T57R counted along it
Sequence of ALX3 (Homo sapiens, UniProt O95076 139-225, N203S) (O95076 139-225 N203S): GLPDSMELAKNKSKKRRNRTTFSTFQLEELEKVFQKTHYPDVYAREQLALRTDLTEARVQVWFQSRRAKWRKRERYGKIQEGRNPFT
Sequence of HOXB6 (Homo sapiens, UniProt P17509 132-218) (P17509 132-218): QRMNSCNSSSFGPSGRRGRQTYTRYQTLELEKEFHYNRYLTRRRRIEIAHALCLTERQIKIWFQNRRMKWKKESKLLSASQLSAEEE
Sequence of ALX3 (Homo sapiens, UniProt O95076 139-225, L168Q) (O95076 139-225 L168Q): as the sequence (O95076 139-225 N203S) above, with L30Q, S65N counted along it
Sequence of HOXB9 (Homo sapiens, UniProt P17482 171-250) (P17482 171-250): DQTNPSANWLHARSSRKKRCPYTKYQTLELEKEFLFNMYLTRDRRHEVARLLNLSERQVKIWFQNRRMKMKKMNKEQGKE
Sequence of ALX3 (Homo sapiens, UniProt O95076 139-225, L168V) (O95076 139-225 L168V): as the sequence (O95076 139-225 N203S) above, with L30V, S65N counted along it
Sequence of ALX3 (Homo sapiens, UniProt O95076 139-225) (O95076 139-225): as the sequence (O95076 139-225 N203S) above, with S65N counted along it
Sequence of ALX1 (Homo sapiens, UniProt Q15699 118-204, L144V) (Q15699 118-204 L144V): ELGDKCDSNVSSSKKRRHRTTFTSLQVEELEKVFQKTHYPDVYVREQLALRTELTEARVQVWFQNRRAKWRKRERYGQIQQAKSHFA
Sequence of ALX1 (Homo sapiens, UniProt Q15699 118-204, L144R) (Q15699 118-204 L144R): as the sequence (Q15699 118-204 L144V) above, with V27R counted along it
Sequence of HOXB6 (Homo sapiens, UniProt P17509 132-218, K202E) (P17509 132-218 K202E): as the sequence (P17509 132-218) above, with K71E counted along it
Sequence of ALX3 (Homo sapiens, UniProt O95076 139-225, N203Q) (O95076 139-225 N203Q): as the sequence (O95076 139-225 N203S) above, with S65Q counted along it
Sequence of ALX1 (Homo sapiens, UniProt Q15699 118-204) (Q15699 118-204): as the sequence (Q15699 118-204 L144V) above, with V27L counted along it

AACGCGGC was tested, and the binding signal [1] was 8.99 upbm affinity estimate (log intensity, higher = more binding, comparable within an allelic series), the binding signal [2] was 8.99 upbm affinity estimate (log intensity, higher = more binding, comparable within an allelic series) and the binding signal [3] was 8.99 upbm affinity estimate (log intensity, higher = more binding, comparable within an allelic series). The binding signal [4] was 9.03 upbm affinity estimate (log intensity, higher = more binding, comparable within an allelic series), the binding signal [5] was 8.95 upbm affinity estimate (log intensity, higher = more binding, comparable within an allelic series) and the binding signal [6] was 9.03 upbm affinity estimate (log intensity, higher = more binding, comparable within an allelic series). The binding signal [7] was 8.92 upbm affinity estimate (log intensity, higher = more binding, comparable within an allelic series), the binding signal [8] was 9.12 upbm affinity estimate (log intensity, higher = more binding, comparable within an allelic series) and the binding signal [9] was 8.8 upbm affinity estimate (log intensity, higher = more binding, comparable within an allelic series). For the same sequence, the binding signal [10] was 8.99 upbm affinity estimate (log intensity, higher = more binding, comparable within an allelic series), the binding signal [11] was 8.84 upbm affinity estimate (log intensity, higher = more binding, comparable within an allelic series) and the binding signal [12] was 8.94 upbm affinity estimate (log intensity, higher = more binding, comparable within an allelic series). The binding signal [13] was 8.94 upbm affinity estimate (log intensity, higher = more binding, comparable within an allelic series), the binding signal [14] was 8.96 upbm affinity estimate (log intensity, higher = more binding, comparable within an allelic series) and the binding signal [15] was 9.14 upbm affinity estimate (log intensity, higher = more binding, comparable within an allelic series).
AGCCGGCT was tested, and the binding signal [1] was 9.39 upbm affinity estimate (log intensity, higher = more binding, comparable within an allelic series), the binding signal [2] was 9.1 upbm affinity estimate (log intensity, higher = more binding, comparable within an allelic series) and the binding signal [3] was 9.34 upbm affinity estimate (log intensity, higher = more binding, comparable within an allelic series). For the same sequence, the binding signal [4] was 8.96 upbm affinity estimate (log intensity, higher = more binding, comparable within an allelic series), the binding signal [5] was 9.33 upbm affinity estimate (log intensity, higher = more binding, comparable within an allelic series) and the binding signal [6] was 9.42 upbm affinity estimate (log intensity, higher = more binding, comparable within an allelic series). The binding signal [7] was 9.2 upbm affinity estimate (log intensity, higher = more binding, comparable within an allelic series), the binding signal [9] was 9.33 upbm affinity estimate (log intensity, higher = more binding, comparable within an allelic series) and the binding signal [16] was 7.56 upbm affinity estimate (log intensity, higher = more binding, comparable within an allelic series). The binding signal [10] was 9.36 upbm affinity estimate (log intensity, higher = more binding, comparable within an allelic series), the binding signal [17] was 6.54 upbm affinity estimate (log intensity, higher = more binding, comparable within an allelic series) and the binding signal [18] was 7.78 upbm affinity estimate (log intensity, higher = more binding, comparable within an allelic series). For the same sequence, the binding signal [11] was 9.35 upbm affinity estimate (log intensity, higher = more binding, comparable within an allelic series), the binding signal [19] was 10.5 upbm affinity estimate (log intensity, higher = more binding, comparable within an allelic series) and the binding signal [20] was 6.74 upbm affinity estimate (log intensity, higher = more binding, comparable within an allelic series). The binding signal [12] was 9.33 upbm affinity estimate (log intensity, higher = more binding, comparable within an allelic series), the binding signal [21] was 8.13 upbm affinity estimate (log intensity, higher = more binding, comparable within an allelic series) and the binding signal [13] was 9.39 upbm affinity estimate (log intensity, higher = more binding, comparable within an allelic series). For the same sequence, the binding signal [22] was 7.76 upbm affinity estimate (log intensity, higher = more binding, comparable within an allelic series), the binding signal [14] was 9.26 upbm affinity estimate (log intensity, higher = more binding, comparable within an allelic series) and the binding signal [23] was 7.76 upbm affinity estimate (log intensity, higher = more binding, comparable within an allelic series). The binding signal [24] was 10.2 upbm affinity estimate (log intensity, higher = more binding, comparable within an allelic series), the binding signal [25] was 6.76 upbm affinity estimate (log intensity, higher = more binding, comparable within an allelic series) and the binding signal [26] was 7.77 upbm affinity estimate (log intensity, higher = more binding, comparable within an allelic series). For the same sequence, the binding signal [27] was 7.61 upbm affinity estimate (log intensity, higher = more binding, comparable within an allelic series).
With AGTGATAT the binding signal [1] was 11.3 upbm affinity estimate (log intensity, higher = more binding, comparable within an allelic series), the binding signal [2] was 10.3 upbm affinity estimate (log intensity, higher = more binding, comparable within an allelic series) and the binding signal [3] was 11.3 upbm affinity estimate (log intensity, higher = more binding, comparable within an allelic series). For the same sequence, the binding signal [4] was 9.9 upbm affinity estimate (log intensity, higher = more binding, comparable within an allelic series), the binding signal [5] was 10.8 upbm affinity estimate (log intensity, higher = more binding, comparable within an allelic series) and the binding signal [6] was 11 upbm affinity estimate (log intensity, higher = more binding, comparable within an allelic series). The binding signal [7] was 10.3 upbm affinity estimate (log intensity, higher = more binding, comparable within an allelic series), the binding signal [9] was 11.2 upbm affinity estimate (log intensity, higher = more binding, comparable within an allelic series) and the binding signal [28] was 9.87 upbm affinity estimate (log intensity, higher = more binding, comparable within an allelic series). For the same sequence, the binding signal [10] was 11.1 upbm affinity estimate (log intensity, higher = more binding, comparable within an allelic series), the binding signal [11] was 11.2 upbm affinity estimate (log intensity, higher = more binding, comparable within an allelic series) and the binding signal [12] was 11 upbm affinity estimate (log intensity, higher = more binding, comparable within an allelic series). For the same sequence, the binding signal [13] was 11 upbm affinity estimate (log intensity, higher = more binding, comparable within an allelic series), the binding signal [14] was 11.1 upbm affinity estimate (log intensity, higher = more binding, comparable within an allelic series) and the binding signal [29] was 9.76 upbm affinity estimate (log intensity, higher = more binding, comparable within an allelic series).
In the case of GCCCTGCC, the binding signal [1] is reported as 8.89 upbm affinity estimate (log intensity, higher = more binding, comparable within an allelic series), the binding signal [2] is reported as 8.78 upbm affinity estimate (log intensity, higher = more binding, comparable within an allelic series) and the binding signal [3] is reported as 8.91 upbm affinity estimate (log intensity, higher = more binding, comparable within an allelic series). For the same sequence, the binding signal [4] was 8.91 upbm affinity estimate (log intensity, higher = more binding, comparable within an allelic series), the binding signal [5] was 8.87 upbm affinity estimate (log intensity, higher = more binding, comparable within an allelic series) and the binding signal [6] was 8.9 upbm affinity estimate (log intensity, higher = more binding, comparable within an allelic series). The binding signal [7] was 8.84 upbm affinity estimate (log intensity, higher = more binding, comparable within an allelic series), the binding signal [9] was 8.91 upbm affinity estimate (log intensity, higher = more binding, comparable within an allelic series) and the binding signal [16] was 6.93 upbm affinity estimate (log intensity, higher = more binding, comparable within an allelic series). For the same sequence, the binding signal [10] was 9.01 upbm affinity estimate (log intensity, higher = more binding, comparable within an allelic series), the binding signal [11] was 8.99 upbm affinity estimate (log intensity, higher = more binding, comparable within an allelic series) and the binding signal [19] was 10.3 upbm affinity estimate (log intensity, higher = more binding, comparable within an allelic series). For the same sequence, the binding signal [12] was 8.94 upbm affinity estimate (log intensity, higher = more binding, comparable within an allelic series), the binding signal [13] was 8.87 upbm affinity estimate (log intensity, higher = more binding, comparable within an allelic series) and the binding signal [14] was 8.85 upbm affinity estimate (log intensity, higher = more binding, comparable within an allelic series). The binding signal [24] was 10.4 upbm affinity estimate (log intensity, higher = more binding, comparable within an allelic series) and the binding signal [27] was 7.06 upbm affinity estimate (log intensity, higher = more binding, comparable within an allelic series).
